Bioassay records as filed in PubChem.
MsrA inh = bovine MsrA inhibition; purified bovine MsrA, absorbance read-out; inhibition, % at 15.5 µM; actives 0.75% (n = 360,000);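 further: 0% = vehicle wells with enzyme and 100% = reference inhibitor wells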
MsrA act = activators of bovine methionine sulfoxide reductase A. purified bovine MsrA, absorbance read-out. activation, % at 10.6 µM. actives 0.3% (n = 360,000); in the data active means activation above about 7.5%;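 further: 0% = vehicle and 100% = reference activator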
PKA-R2B act = PKA-R2B complex activation; activation, % at 11.4 µM; AID 504700; actives 0.079% (n = 340,000); P22694+P31323; PKA-R2B holoenzyme dissociation, Cy5-IP20 fluorescence polarization; R2B truncated from residue 108, S112A mutant; 0% DMSO only, 100% 113 µM cGMP;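 active means activation above a cutoff set at the mean over all compounds plus 3 SD, cut at about 18% in these data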;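 further: higher means more holoenzyme dissociation and a rise in polarization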
Target sequence (P31323 whole entry, looked up, other chains not shown, the tested form may be a part): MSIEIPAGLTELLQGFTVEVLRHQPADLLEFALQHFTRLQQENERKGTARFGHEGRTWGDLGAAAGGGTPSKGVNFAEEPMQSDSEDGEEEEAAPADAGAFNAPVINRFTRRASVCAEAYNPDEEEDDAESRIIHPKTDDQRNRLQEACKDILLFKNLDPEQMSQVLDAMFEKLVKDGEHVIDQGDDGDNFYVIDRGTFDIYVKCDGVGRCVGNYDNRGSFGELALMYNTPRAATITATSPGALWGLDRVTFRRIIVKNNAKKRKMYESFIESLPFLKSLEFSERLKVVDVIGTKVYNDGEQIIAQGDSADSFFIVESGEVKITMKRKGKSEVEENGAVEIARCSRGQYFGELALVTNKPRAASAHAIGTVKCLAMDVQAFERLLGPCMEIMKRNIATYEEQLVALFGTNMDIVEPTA
PKA-R1A activ = PKA-R1A complex activation | PKA-R1A dissociation, Cy5-IP20 fluorescence polarization; scaled: DMSO 0%, 113 µM cGMP 100% | activation, % at 11.4 µM | actives 0.083% (n = 340,000) | AID 504707;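 active means percent activation above the mean of all tested compounds plus 3 SD, cut at about 19% in these data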;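 further: higher means more PKAc released from R1A so a rise in polarization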
MsrA inh confirm = confirmation of bovine MsrA inhibitors. purified bovine MsrA, absorbance read-out. shares compounds with MsrA inh. actives 41% (n = 2,300). AID 651822. inhibition, % at 15.5 µM;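 further: coupled to thioredoxin reductase with NADPH and selenocystamine and DMSO as substrate; 0% = vehicle only and 100% = full effect of reference inhibitor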
* = called active by the depositor; · = no result shown. Sampled rows, rich in hits. Any-hit rate of the full collection: about 1.1%. Unless noted, no stated cut-off is given here; in the data, active means inhibition above about 4.5%; inactive means the rest.

SMILES | MsrA inh | MsrA act | PKA-R2B act | PKA-R1A activ | MsrA inh confirm
O=C(COc1ccccc1[N+](=O)[O-])Nc1cccc(Cl)c1N1CCOCC1 | 5.9* | -3 | 5 | -4 | 2
Cc1snc(S(=O)(=O)/C(C#N)=N\Nc2ccccc2)c1C#N | 3 | -1 | -8 | -9 | ·
CCOC(=O)C1=C(C)NC2=C(C(=O)CCC2)C1c1cn(Cc2ccc(Cl)cc2Cl)nc1-c1ccccc1 (stereo unspecified) | 4.7* | 1 | 3 | -4 | 3
CC(OC(=O)c1ccco1)C(=O)Nc1ccc(Cl)cn1 (stereo unspecified) | 0 | -8 | 3 | 3 | ·
CCN1/C(=C/C(C)=O)Sc2ccc(OC)cc21 | 5.5* | -4 | 0 | -8 | 4
COC(=O)C1=C(C)N(C)C(=NCC2CC2)NC1CCc1ccccc1 (stereo unspecified) | -1 | · | · | · | ·
COc1ccc(/C=C(\NC(=O)c2ccccc2)C(=O)NC2CCS(=O)(=O)C2)cc1 (stereo unspecified) | 0 | -2 | -8 | -8 | ·
CCCCCCCCN1C(=O)[C@@H](CC(=O)N2CCSCC2)C[C@@]2(C(=O)OC)C1=C[C@H](C1CCCC1)O[C@@H]2C | -1 | · | · | · | ·
Cc1onc(-c2ccccc2)c1C(=O)N1CCN(C(=O)C(=O)c2cccc(C(F)(F)F)c2)CC1 | -1 | · | · | · | ·
C=CCN1C(=O)C(CC(=O)O)S/C1=N/N=C/c1ccc(N(CC)CC)cc1 (stereo unspecified) | 5.0* | -3 | -8 | -2 | 3
CC(=O)NS(=O)(=O)c1ccc(NC(=O)/C=C/c2ccco2)cc1 | 6.0* | -7 | 3 | 12 | 7.2*
Cc1cc(N2CCN(C(=O)OC(C)(C)C)C[C@H]2C)ccc1N1C[C@@H](C)O[C@@H](C)C1 | 1 | · | · | · | ·
COc1ccc(-c2cc(-c3ccccc3)nc(=O)[nH]2)cc1 | 5.3* | -6 | -2 | -11 | 3
OC(COc1ccc2ccccc2c1Br)Cn1ccnc1 (stereo unspecified) | 0 | 0 | 0 | -7 | ·
COc1cc(/C=N/Nc2cc(C)nc(NS(=O)(=O)c3ccccc3)n2)ccc1O | 7.4* | -7 | -5 | 0 | 6.9*
O=[N+]([O-])c1ccc(C2CCCC/C2=N/OCc2ccccc2F)c([N+](=O)[O-])c1 (stereo unspecified) | 9.2* | -3 | -7 | 4 | 6.9*
CSc1ccc(S(=O)(=O)NCC(=O)OC(C)C(=O)NCc2ccccc2)cc1[N+](=O)[O-] (stereo unspecified) | 0 | -4 | -4 | -4 | ·
Cc1cc(N2CCN(C(=O)OC(C)(C)C)C[C@H]2C)ccc1N1CCN(Cc2ccccc2)[C@@H](C)C1 | -2 | · | · | · | ·
N#Cc1c(SCC(=O)Nc2nccs2)sc2c(O)cc(=O)[nH]c12 | 4.9* | -5 | 6 | -7 | 2
CCOC(=O)c1cc(C(C)=O)c(=O)n(C)c1N | 5.9* | -5 | 3 | -2 | 4.8*
O=C(Nc1cccc(C(=O)O)c1)/C(=C\c1ccc2c(c1)OCO2)NC(=O)c1ccccc1Cl | 5.5* | -3 | 6 | 7 | 3
CN(C)C(/C=C/Nc1ccccc1F)=C(C#N)C#N | 1 | -2 | -10 | 0 | ·
CSc1nc(-c2ccccc2)cc(C)c1C#N | 0 | -4 | -9 | 5 | ·
CC1CCC(CN2C(Nc3ccccc3)=NC[C@@H]2C)CC1 (stereo partly specified) | -2 | 1 | -18 | 0 | ·
Nc1ccc2nc(-c3ccccc3)[nH]c2c1 | 3 | -3 | 1 | -9 | ·
SMILES | MsrA inh | MsrA act | PKA-R2B act | PKA-R1A activ | MsrA inh confirm
COCCCNC(=O)C[C@H]1C[C@@]2(C(=O)OC)C(=C[C@H](C(C)(C)C)O[C@@H]2C)N(CCc2ccc(OC)c(OC)c2)C1=O | 0 | · | · | · | ·
CC(=O)Nc1ccc(NC(=O)/C=C/c2ccc3c(c2)OCO3)cc1 | 5.5* | -5 | 4 | 0 | 4
CCN(CC)S(=O)(=O)c1ccc(N/N=C/c2ccc(O)cc2)nc1 | 5.7* | -4 | 12 | -12 | 4.9*
CC(C)n1cc(/C=N/Nc2ccc(C(=O)O)cc2)c2ccccc21 | 5.5* | -2 | 0 | -1 | 4
COc1cccc(-c2ncn(CCc3ccccc3OC)c2CC(C)C)c1 | 0 | · | · | · | ·
CN(C)CCCN1C(=O)C(=O)/C(=C(/O)c2ccncc2)C1c1cccnc1 (stereo unspecified) | 6.6* | -1 | -6 | 1 | 2
N#C/C(=C\c1cccc(O)c1)C(=O)N1CCCCC1 | 0 | -3 | -3 | 7 | ·
Nc1ccc(-c2nnnn2-c2ccc(N)cc2)cc1 | -1 | -2 | -7 | -3 | ·
Cc1ccc[n+](/C(=C\C(=C=[N-])C#N)C(=O)c2ccc(Cl)cc2)c1 | 4.8* | -6 | 11 | 1 | 5.0*
COc1ccc(C2CC(=O)C(c3ccccc3)=CN2Cc2ccccc2)cc1 (stereo unspecified) | 0 | · | · | · | ·
Cc1[nH]nc2c1C(c1ccccc1)N(Cc1ccccc1)C2=O (stereo unspecified) | 0 | · | · | · | ·
CCCCN(Cc1cc2cc(OC)ccc2[nH]c1=O)S(=O)(=O)c1ccc(C)cc1 | 0 | 2 | 2 | 3 | ·
Cn1ccnc1Sc1cc(NCCCO)c([N+](=O)[O-])c2nonc12 | 5.7* | -10 | -8 | -14 | 2
C=CCCC1CN(Cc2ccc(OC)cc2)S(=O)(=O)c2c(NCc3cc(OC)c(OC)c(OC)c3)cccc2O1 (stereo unspecified) | 0 | · | · | · | ·
CC(=O)c1ccc(N2CCN(C(=O)C3CCCN(S(=O)(=O)c4c(C)[nH]c(=O)[nH]c4=O)C3)CC2)cc1 (stereo unspecified) | 4.7* | -7 | 1 | -5 | 3
Cc1cc(C)c[n+](-c2[nH]c(=O)sc2/C=N/NC([S-])=Nc2ccccc2)c1 | 4.9* | -3 | -1 | 3 | 6.2*
COc1ccc2nc(Nc3nc4cc5c(cc4s3)OCO5)sc2c1 | 4.8* | -7 | 1 | 7 | 3
NC(=S)N/N=C/c1c[nH]c2ccccc12 | 6.5* | -1 | -3 | 6 | 3
O=C(N/N=C/c1ccc2c(c1)OCO2)c1ccc2c(c1)OCO2 | 4.7* | -5 | -1 | -14 | 4
Cc1c(NS(=O)(=O)c2cccc(C(=O)NCc3cccc(Cl)c3)c2)c(=O)n(-c2ccccc2)n1C | 0 | 0 | -12 | 13 | ·
CSc1ccc(/C=N/Nc2nc(C)cc(=O)[nH]2)cc1 | 4.9* | -5 | 0 | -5 | 4
O=C1c2[nH]nc(-c3ccccc3)c2C(c2ccc(F)cc2)N1Cc1ccccc1 (stereo unspecified) | 0 | · | · | · | ·
Cc1c(C(=O)N2CCCCCC2)c(S(=O)(=O)Nc2cccc(F)c2)c(C)n1C | -1 | -2 | -2 | -4 | ·
COc1cc(/C=N\Nc2nc3ccccc3o2)cc(OC)c1OC | 5.2* | -4 | 4 | -6 | 3
Cc1ccc(-c2csc3nc(CSc4nnc(-c5ccc(Cl)cc5)n4C)[nH]c(=O)c23)cc1 | -1 | -5 | -4 | 11 | ·
SMILES | MsrA inh | MsrA act | PKA-R2B act | PKA-R1A activ | MsrA inh confirm
CCOC(=O)c1ccc2c(c1)n(CCCS(=O)(=O)[O-])c(/C=C/c1ccc(Cl)cc1)[n+]2CC | 5.6* | -4 | -14 | 1 | 5.4*
C/C(=N\Nc1ccc([N+](=O)[O-])cc1[N+](=O)[O-])c1cccnc1 | 13* | -1 | 3 | -3 | 16*
CSc1ccc(/C=C(/NC(=O)c2ccco2)C(=O)N2CCOCC2)cc1 | 5.0* | 0 | -4 | -8 | 1
O=C1CCCc2nc(N3CCCCC3)sc21 | 5.8* | -3 | -8 | -4 | 5.2*
Oc1ccc(/C=N/Nc2cc(N3CCOCC3)nc(N3CCOCC3)n2)cc1 | 5.8* | -15 | -7 | 5 | 5.7*
Cc1cccc(NC(=O)CNC(=O)[C@@H](Cc2ccccc2)NC(=O)[C@H]2O[C@@H](n3ccc(=O)[nH]c3=O)[C@H](O)[C@@H]2O)c1C | 1 | · | · | · | ·
O=c1[nH]c(-[n+]2ccc3ccccc3c2)c(/C=N/N=C(\[O-])c2ccccc2)s1 | 3 | -3 | -15 | -4 | ·
COC(=O)c1cc2c(c3c4cc(C#N)ccc4n(S(=O)(=O)c4ccc(C)cc4)c13)C(=O)N(C)C2 | -1 | · | · | · | ·
